# Measurements as given in the antibiotic and cytotoxicity screens of Wong et al. (2023).
# Hit rate of the full screen: of about 39,000 compounds, about 3,300 (8.5%) were called active. The sample as a whole holds a higher share of actives than the screen did.
# System: HepG2
# Experiment: cytotoxicity call (relative viability < 0.9)
# Conditions: 10 µM
row,Structure (SMILES),cytotoxicity call
1,COCC(=O)N1CC(=O)N2[C@H](CO)[C@@H](c3ccc(C#Cc4cccnc4)cc3)[C@H]2C1,inactive
2,Cc1ccc(N2CC[C@@H](CN)C2)cc1,inactive
3,COc1ccc(-n2nc(C(=O)NCC(=O)N3CCN(c4ccccc4)CC3)c3ccccc3c2=O)c(OC)c1,inactive
4,C=C1C(=O)OC2C1CCC(C)=CCCC1(C)OC21 (stereo not given),active
5,COc1ccc(S(=O)(=O)N(C)C[C@@H]2OCCCC[C@H](C)Oc3ccc(NC(=O)C4CCCCC4)cc3C(=O)N([C@H](C)CO)C[C@@H]2C)cc1,inactive
6,C[C@@H]1CN([C@H](C)CO)C(=O)Cc2cc(NC(=O)Nc3ccc(C(F)(F)F)cc3)ccc2O[C@@H]1CN(C)S(=O)(=O)c1ccc(Cl)cc1,active
7,CO[C@H]1CN(C)C(=O)c2cc(NS(=O)(=O)c3ccccc3)ccc2OC[C@@H](C)N(C(=O)NC(C)C)C[C@H]1C,inactive
8,C[C@H]1CCCCO[C@H](CN(C)C(=O)c2ccccc2)[C@@H](C)CN([C@@H](C)CO)C(=O)c2cc(NC(=O)CCC(F)(F)F)ccc2O1,inactive
9,C[C@H](CO)N1C[C@H](C)[C@@H](CN(C)Cc2ccccc2)Oc2c(NC(=O)CCCCCC(=O)Nc3ccccc3N)cccc2C1=O,inactive
10,C[C@H](CO)N1C[C@H](C)[C@H](CN(C)Cc2ccc(-c3ccccc3)cc2)Oc2ccc(NS(=O)(=O)c3ccccc3)cc2C1=O,inactive
11,Cc1noc(C)c1NC(=O)Nc1ccc2c(c1)C(=O)N([C@H](C)CO)C[C@H](C)[C@H](CN(C)S(=O)(=O)c1ccc(F)cc1)OCCCC[C@@H](C)O2,inactive
12,C[C@H]1CN([C@@H](C)CO)C(=O)c2cccc(NC(=O)Nc3ccc(C(F)(F)F)cc3)c2O[C@@H]1CN(C)C(=O)Nc1ccc(F)cc1,inactive
13,C[C@H](O)C#Cc1ccc2c(c1)O[C@@H](CN(C)C)[C@H](C)CN([C@@H](C)CO)S2(=O)=O,inactive
14,"CC(C)CCC[C@@H](C)[C@H]1CC[C@H]2[C@@H]3C[C@@H](O)[C@@]4(O)C[C@@H](O)CC[C@]4(C)[C@H]3CC[C@]12C [CHOLESTAN-3beta,5alpha,6beta-TRIOL ]",active
15,COc1cc(C(=O)NS(=O)(=O)c2ccccc2C)ccc1Cc1cn(C)c2ccc(NC(=O)OC3CCCC3)cc12,inactive
16,CC1OC1P(=O)([O-])[O-].[Ca+2] (stereo not given),inactive
17,COc1ccc(COC[C@]23N=C4Sc5ccc([N+](=O)[O-])cc5C(=O)N4[C@H](c4ccccc4O2)[C@H]3CO[Si](C)(C)C(C)(C)C)cc1,inactive
18,Cc1noc(C)c1NC(=O)Nc1cccc2c1O[C@H](CN(C)C(=O)Nc1ccc(C(F)(F)F)cc1)[C@@H](C)CN([C@@H](C)CO)C2=O,inactive
19,Cc1noc(C)c1S(=O)(=O)N(C)C[C@H]1Oc2ccc(NS(C)(=O)=O)cc2CC(=O)N([C@@H](C)CO)C[C@@H]1C,inactive
20,C[C@H](CO)N1C[C@H](C)[C@H](CN(C)C(=O)Nc2ccc(-c3ccccc3)cc2)OCc2ccccc2-c2ccccc2C1=O,inactive
21,C[C@@H]1CN([C@@H](C)CO)C(=O)c2cc(NC(=O)Nc3cccc4ccccc34)ccc2O[C@@H](C)CCCCO[C@@H]1CN(C)Cc1ccccc1,active
22,Cc1noc(C)c1S(=O)(=O)Nc1ccc2c(c1)C(=O)N([C@H](C)CO)C[C@H](C)[C@H](CN(C)C(=O)Nc1ccccc1)O2,inactive
23,C[C@H](CO)N1C[C@H](C)[C@@H](CN(C)Cc2ccc(C(F)(F)F)cc2)Oc2ccc(NC(=O)Nc3ccccc3)cc2C1=O,active
24,O=C(C[C@H]1CC[C@@H](NC(=O)CN2CCOCC2)[C@@H](CO)O1)NC1CCC1,inactive

row,Structure (SMILES),cytotoxicity call
1,CC(CCC(=O)O)C1CCC2C3C(O)CC4CC(O)CCC4(C)C3CC(O)C12C (stereo not given),inactive
2,Cc1noc(C)c1S(=O)(=O)Nc1ccc2c(c1)C(=O)N([C@@H](C)CO)C[C@H](C)[C@@H](CN(C)C(=O)NC(C)C)O2,inactive
3,Cc1ccc(S[C@]2(C(=O)NCC(F)(F)F)CC(=O)N(Cc3ccccc3)[C@@H]2c2ccc(CO)cc2I)cc1,inactive
4,O=C(c1cn(Cc2cncn2Cc2ccc(Br)cc2)cc1-c1cccc2ccccc12)N1CCOCC1,active
5,COCC(=O)N1C[C@H](C)[C@@H](OC)CN(C)C(=O)c2cc(NC(=O)Nc3ccccc3)ccc2OC[C@@H]1C,inactive
6,C[C@@H]1CN([C@@H](C)CO)C(=O)Cc2cc(NC(=O)Nc3ccc(C(F)(F)F)cc3)ccc2O[C@@H]1CN(C)S(C)(=O)=O,inactive
7,O=C(CN1CCOCC1)NCC[C@H]1CC[C@@H](NC(=O)Cc2ccccn2)[C@@H](CO)O1,inactive
8,COc1ccc(-c2cc(=O)c3c(OC)cc(OC)cc3o2)cc1,inactive
9,CN1CCN(C(=O)C[C@@H]2CC[C@H]3[C@H](COc4ccc(NC(=O)c5ccc(F)c(F)c5)cc4C(=O)N3C)O2)CC1,inactive
10,Cc1noc(C)c1S(=O)(=O)Nc1cccc2c1O[C@@H](CN(C)S(=O)(=O)c1ccc(F)cc1)[C@@H](C)CN([C@H](C)CO)C2=O,inactive
11,NNCCc1ccccc1,inactive
12,C[C@H](CO)N1C[C@H](C)[C@@H](CN(C)Cc2ccccc2)Oc2ccc(NC(=O)CCCN(C)C)cc2CC1=O,inactive
13,CN[C@H]1CCS(=O)(=O)C1,inactive
14,COc1ccc(NC(=O)Nc2ccc3c(c2)C(=O)N([C@H](C)CO)C[C@H](C)[C@@H](CN(C)Cc2ccc(Cl)c(Cl)c2)OCCCC[C@@H](C)O3)cc1,inactive
15,C[C@@H]1CN([C@@H](C)CO)C(=O)c2cc(NC(=O)CCC(F)(F)F)ccc2O[C@@H](C)CCCCO[C@H]1CN(C)Cc1ccc(C(F)(F)F)cc1,inactive
16,COC(=O)[C@H]1CCNCCC1=O,inactive
17,C[C@@H]1CN([C@H](C)CO)C(=O)Cc2cc(NC(=O)Cn3cnnn3)ccc2O[C@H]1CN(C)S(=O)(=O)c1ccc(F)cc1,inactive
18,CCN(CC)CCOc1ccc(C(=C(Cl)c2ccccc2)c2ccccc2)cc1.O=C(O)CC(O)(CC(=O)O)C(=O)O,active
19,C[C@@H]1CN([C@@H](C)CO)C(=O)c2cccc(NC(=O)NC3CCCCC3)c2O[C@@H]1CN(C)C(=O)Nc1ccc(C(F)(F)F)cc1,inactive
20,CC(C)N1CC[C@@H](CNCc2ccc(Oc3ccccc3)cc2)Oc2c(NC(=O)c3ccncc3)cccc2C1=O,inactive
21,Cc1noc(C)c1NC(=O)N(C)C[C@H]1OCCCC[C@@H](C)Oc2ccc(NS(=O)(=O)c3cccs3)cc2C(=O)N([C@@H](C)CO)C[C@@H]1C,inactive
22,C[C@@H]1CCCCO[C@H](CN(C)S(=O)(=O)c2cn(C)cn2)[C@@H](C)CN([C@@H](C)CO)C(=O)c2cc(NC(=O)c3ccncc3)ccc2O1,inactive
23,C[C@@H]1CN([C@H](C)CO)C(=O)c2cc(NS(=O)(=O)c3cccs3)ccc2O[C@@H](C)CCCCO[C@H]1CN(C)C(=O)NC1CCCCC1,inactive
24,C[C@H]1CN([C@@H](C)CO)C(=O)Cc2cc(NC(=O)CCN3CCOCC3)ccc2O[C@H]1CN(C)S(=O)(=O)c1ccccc1,inactive

row,Structure (SMILES),cytotoxicity call
1,C[C@H]1CN([C@@H](C)CO)C(=O)Cc2cc(NC(=O)Nc3ccc(C(F)(F)F)cc3)ccc2O[C@H]1CN(C)C(=O)Nc1ccc(F)cc1,active
2,COc1ccc(NC(=O)N(C)C[C@H]2OCCCC[C@@H](C)Oc3ccc(NS(=O)(=O)c4cccs4)cc3C(=O)N([C@H](C)CO)C[C@@H]2C)cc1,inactive
3,C[C@@H]1CCCCO[C@H](CN(C)Cc2ccncc2)[C@@H](C)CN([C@@H](C)CO)C(=O)c2cc(NC(=O)Nc3ccc4c(c3)OCO4)ccc2O1,inactive
4,C[C@H](CO)N1C[C@H](C)[C@H](CN(C)Cc2ccc(-c3ccccc3)cc2)Oc2ccc(NS(=O)(=O)c3cccs3)cc2C1=O,inactive
5,COc1cccc(-c2cn(CC[C@@H]3CC[C@H](NC(=O)CN(C)C)[C@H](CO)O3)nn2)c1,inactive
6,COc1ccc(S(=O)(=O)N(C)C[C@@H]2OCCCC[C@@H](C)Oc3ccc(NS(=O)(=O)c4ccc(Cl)cc4)cc3C(=O)N([C@@H](C)CO)C[C@H]2C)cc1,active
7,COc1ccc(S(=O)(=O)Nc2ccc3c(c2)C(=O)N([C@H](C)CO)C[C@H](C)[C@@H](CN(C)C(=O)Nc2c(C)noc2C)OCCCC[C@@H](C)O3)cc1,inactive
8,COc1cccc(NC(=O)N(C)C[C@@H]2Oc3cc(C#Cc4ccncc4)ccc3S(=O)(=O)N([C@@H](C)CO)C[C@@H]2C)c1,active
9,CC(C)NC(=O)Nc1ccc2c(c1)C(=O)N([C@@H](C)CO)C[C@@H](C)[C@@H](CN(C)C(=O)Nc1ccc(C(F)(F)F)cc1)OCCCC[C@H](C)O2,inactive
10,COc1ccc([Si](C)(C)[C@H]2[C@H](CCn3cc([C@H](O)c4ccccc4)nn3)O[C@@]3(C(=O)N(Cc4ccc(N5C(=O)c6cccc7cccc5c67)cc4)c4ccccc43)[C@@H]2C)cc1,inactive
11,CN1CCN(C(=O)C[C@H]2CC[C@H]3[C@@H](COC[C@H](O)CN3C(=O)C3CCCC3)O2)CC1,inactive
12,COc1ccccc1N1CCN(CC(O)COc2cccc3ccccc23)CC1 (stereo not given),active
13,CNC[C@H]1Oc2ccc(NC(=O)Cn3cnnn3)cc2CC(=O)N([C@@H](C)CO)C[C@@H]1C,inactive
14,C[C@H](CO)N1C[C@H](C)[C@@H](CN(C)C(=O)Nc2ccc(C(F)(F)F)cc2)Oc2ccc(NC(=O)Nc3ccc(F)cc3)cc2C1=O,active
15,C[C@@H]1CN([C@@H](C)CO)C(=O)c2cc(NS(=O)(=O)c3ccc(Cl)cc3)ccc2O[C@@H]1CN(C)Cc1ccc(C(F)(F)F)cc1,active
16,C[C@@H]1CN([C@H](C)CO)C(=O)c2cccc(NC(=O)c3ccncc3)c2O[C@@H]1CN(C)Cc1ccc2c(c1)OCO2,inactive
17,C[C@H](CO)N1C[C@H](C)[C@@H](CN(C)S(=O)(=O)c2ccc(F)cc2)Oc2ccc(NS(=O)(=O)c3cccs3)cc2CC1=O,inactive
18,C[C@@H]1CCCCO[C@H](CN(C)C(=O)NC2CCCCC2)[C@@H](C)CN([C@H](C)CO)C(=O)c2cc(NC(=O)c3ccccc3)ccc2O1,inactive
19,C[C@@H]1CCCCO[C@@H](CN(C)S(=O)(=O)c2ccccc2)[C@@H](C)CN([C@@H](C)CO)C(=O)c2cc(NC(=O)Nc3ccc(F)cc3)ccc2O1,inactive
20,C[C@H]1CN([C@@H](C)CO)C(=O)c2cccc(NS(=O)(=O)c3cn(C)cn3)c2O[C@@H]1CN(C)C(=O)Nc1ccc2c(c1)OCO2,inactive
21,COc1ccc(S(=O)(=O)Nc2ccc3c(c2)C(=O)N([C@@H](C)CO)C[C@H](C)[C@@H](CN(C)C(=O)Nc2ccc4c(c2)OCO4)OCCCC[C@@H](C)O3)cc1,inactive
22,C[C@H](CO)N1C[C@H](C)[C@H](CN(C)Cc2ccc(-c3ccccc3)cc2)Oc2ccc(NC(=O)C3CC3)cc2C1=O,inactive
